PubChem BioAssay (Tox21)
Unmarked numbers belong to inactive results. Inconclusive results are not listed. Entries that show only a call come without a potency. Activity calls are given as the source filed them. Unless noted, calls follow the shape of the dose curve; as a rule, active = well fitted curve in the direction sought with a large enough effect in the repeat runs; inconclusive = weak or mixed curves; inactive = no such curve, though single readings can be large; an effect the other way counts as inactive or inconclusive.

Legend:
[1] = qHTS assay for small molecules that induce genotoxicity in human embryonic kidney cells expressing luciferase-tagged ATAD5 (AID 651632); also: nearly all actives have a fitted effect of over 15% in size
In short: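 Reporter cells (HEK293T) express luciferase-tagged ATAD5, a protein that accumulates after DNA damage. Treat 16 hr at 37C/5% CO2, add Amplite, wait 30 min at RT, and read luminescence.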

[2] = qHTS assay for small molecule agonists of the p53 signaling pathway - cell viability (AID 651633; calls by dose curve; also: nearly all actives have a fitted effect of over 30% in size; also: potency is read from the fitted curve at half-maximal effect)
In short: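 p53RE-bla cells were treated with compound for 16 hours at 37 C. Cytotoxicity was then measured as CellTiter-Glo luminescence after 30 min at room temperature.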

[3] = qHTS assay for small molecules that induce genotoxicity in human embryonic kidney cells expressing luciferase-tagged ATAD5 - cell viability (AID 651634; calls by dose curve; also: nearly all actives have a fitted effect of over 25% in size)
In short: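 Seeding of 2,000 HEK293T ATAD5-luciferase cells per well preceded pin-tool compound transfer. Plates sat 15.5 hr at 37C under 5% CO2, then fluorescence was read after 30 min with CellTiter-Fluor.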

[4] = qHTS assay for small molecule disruptors of the mitochondrial membrane potential - cell viability (AID 720634; calls by dose curve;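 also: human HepG2 liver cancer cells; series mostly up to about 83 µM; nearly all actives have a fitted effect of over 20% in size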)
In short: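 Measuring cytotoxicity alongside mitochondrial potential, the screen quantified ATP by luminescence in HepG2 cells after 1 hr compound incubation and a 30 min room-temperature CellTiter-Glo step.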

[5] = qHTS assay to test for compound auto fluorescence at 590 nm (red) in HepG2 cells (AID 720674)
In short: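 Seeding: 2,000 HepG2 cells/well, MEM/10% FBS, overnight 37 C. Dosing: compound vs DMSO. Incubation: 1 hr, 37 C, 5% CO2. Read: fluorescence 540 ex/590 em, Rose Bengal sodium as red reference.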

[6] = qHTS assay to test for compound auto fluorescence at 535 nm (green) in HepG2 cells (AID 720675)
[7] = qHTS assay to test for compound auto fluorescence at 535 nm (green) in HEK293 cells (AID 720680)
[8] = qHTS assay to test for compound auto fluorescence at 535 nm (green) in HEK293 cell free culture (AID 720682)
In short: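 Green-channel intensity (Ex/Em 485/535 nm) was recorded from compound-treated wells containing only DMEM with 10% FBS. Fluorescein provided the equivalency standard.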

[9] = qHTS assay to test for compound auto fluorescence at 590 nm (red) in HepG2 cell free culture (AID 720684)
In short: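 Compounds are added to culture medium (MEM, 10% FBS) lacking cells, then fluorescence is read at excitation 540 nm, emission 590 nm, with Rose Bengal sodium as the equivalency standard.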

[10] = qHTS assay to test for compound auto fluorescence at 535 nm (green) in HepG2 cell free culture (AID 720686)
[11] = qHTS assay to test for compound auto fluorescence at 460 nm (blue) in HEK293 cells (AID 720678)
In short: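 Auto fluorescence in the blue band was quantified as triamterene equivalency. HEK293 cells were seeded at 2,000/well, dosed after a 4-5 hr attachment, and kept overnight at 37C before the 405/460 nm reading.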

[12] = qHTS assay to test for compound auto fluorescence at 590 nm (red) in HEK293 cells (AID 720679)
In short: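 Autofluorescence equivalency to Rose Bengal sodium, 540/590nm, in HEK293 cells exposed overnight to 23 nL compound per well.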

[13] = qHTS assay to test for compound auto fluorescence at 460 nm (blue) in HEK293 cell free culture (AID 720681)
In short: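 Compounds were added to cell-free DMEM with 10% FBS and fluorescence read directly. The blue channel used 405 nm excitation and 460 nm emission, with triamterene as the reference fluorophore.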

[14] = qHTS assay to test for compound auto fluorescence at 590 nm (red) in HEK293 cell free culture (AID 720683)
In short: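 Cell-free wells of DMEM with 10% FBS received compound, and intrinsic fluorescence was read at excitation/emission 540/590 nm. Values expressed as equivalence to Rose Bengal sodium.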

[15] = qHTS assay to test for compound auto fluorescence at 460 nm (blue) in HepG2 cell free culture (AID 720685)
In short: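 Compound (23 nL) or DMSO pinned into cell-free MEM with 10% FBS; blue fluorescence read at 405/460 nm excitation/emission, expressed as auto-fluorescence equivalency to triamterene.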

[16] = qHTS assay to test for compound auto fluorescence at 460 nm (blue) in HepG2 cells (AID 720687)
In short: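 HepG2 cells in MEM with 10% FBS, attached overnight at 37 C, were exposed to compound or DMSO for 1 hr at 37 C, 5% CO2. Blue fluorescence was read at 405/460 nm, with triamterene as reference fluorophore.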

[17] = biological target: Glucocorticoid receptor (Homo sapiens) (UniProt P04150); assay: qHTS assay to identify small molecule agonists of the glucocorticoid receptor (GR) signaling pathway (AID 720691; active = well fitted activation curve with a large enough effect in the signal ratio in the repeat runs, not every such curve was filed as active; the % refers to the signal ratio)
In short: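 Reporter read-out: fluorescence intensity following 2 h room-temperature LiveBLAzer B/G FRET substrate loading. Prior step: GR-bla HeLa cells held 4 h, then treated 18 h at 37 C.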

[18] = biological target: Glucocorticoid receptor (Homo sapiens) (UniProt P04150); assay: qHTS assay to identify small molecule antagonists of the glucocorticoid receptor (GR) signaling pathway (AID 720692; active = well fitted inhibition curve with a large enough effect in the signal ratio in the repeat runs, not every such curve was filed as active; the % refers to the signal ratio)
In short: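 Dexamethasone (5 nM final) stimulated a stably integrated GRE-beta-lactamase reporter in HeLa cells during 18 h co-incubation with compounds; signal was quantified as fluorescence intensity of B/G FRET substrate after 2 h.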

[19] = qHTS assay for small molecule disruptors of the mitochondrial membrane potential (AID 720635); also: potency is read from the fitted curve at half-maximal effect
In short: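 HepG2 cells exposed to compound 1 hr at 37C, then Mito-MPS dye 30 min. Ratio read of aggregate (540/590 nm) versus monomer (490/535 nm) fluorescence.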

Sequence of Glucocorticoid receptor (Homo sapiens) (P04150 whole entry, looked up): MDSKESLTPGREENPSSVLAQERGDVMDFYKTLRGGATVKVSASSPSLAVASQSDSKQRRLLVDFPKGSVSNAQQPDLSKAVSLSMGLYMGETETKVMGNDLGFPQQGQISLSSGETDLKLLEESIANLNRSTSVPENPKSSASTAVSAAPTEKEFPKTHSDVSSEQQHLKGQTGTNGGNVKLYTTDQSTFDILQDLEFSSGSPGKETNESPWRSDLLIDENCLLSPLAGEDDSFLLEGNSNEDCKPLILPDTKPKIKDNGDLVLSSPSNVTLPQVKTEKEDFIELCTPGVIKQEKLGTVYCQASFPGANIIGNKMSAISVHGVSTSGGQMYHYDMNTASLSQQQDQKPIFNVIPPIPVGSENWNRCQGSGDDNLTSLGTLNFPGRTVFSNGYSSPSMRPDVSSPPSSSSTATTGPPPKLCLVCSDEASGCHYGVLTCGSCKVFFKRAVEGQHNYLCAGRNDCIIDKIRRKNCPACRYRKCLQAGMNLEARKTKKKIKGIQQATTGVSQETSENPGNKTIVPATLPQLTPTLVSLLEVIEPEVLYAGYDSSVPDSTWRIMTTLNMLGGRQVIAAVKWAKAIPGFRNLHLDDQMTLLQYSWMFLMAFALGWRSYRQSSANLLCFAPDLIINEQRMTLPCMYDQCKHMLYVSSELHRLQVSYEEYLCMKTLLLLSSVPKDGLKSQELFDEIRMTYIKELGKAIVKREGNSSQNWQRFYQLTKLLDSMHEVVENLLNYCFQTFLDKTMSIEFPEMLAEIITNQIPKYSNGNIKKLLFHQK

COc1cc(OC)c2ccc(=O)oc2c1
Potency [1]: inactive
Potency [2]: inactive
Potency [3]: inactive
outcome [4]: inactive
outcome [5]: inactive
outcome [6]: inactive
outcome [7]: inactive
outcome [8]: inactive
outcome [9]: inactive
outcome [10]: inactive

CC(CCc1ccc(O)cc1)NCCc1ccc(O)c(O)c1 (configuration not stated)
Potency [1]: inactive
Potency [2]: inactive
Potency [3]: inactive
outcome [4]: inactive
outcome [5]: inactive
outcome [6]: inactive
Potency [11]: inactive
outcome [12]: inactive
outcome [7]: inactive
Potency [13]: inactive
outcome [8]: inactive
outcome [14]: inactive
outcome [9]: inactive
Potency [15]: inactive
Potency [16]: inactive
Potency [17]: inactive
Potency [18]: inactive

CCCCCCCCCCCCCC(=O)OCC(O)CO (configuration not stated)
Potency [1]: inactive
Potency [2]: inactive
Potency [3]: inactive
outcome [4]: inactive
outcome [5]: inactive
outcome [6]: inactive
Potency [11]: inactive
outcome [12]: inactive
outcome [7]: inactive
outcome [8]: inactive
outcome [14]: inactive
outcome [9]: inactive
Potency [15]: inactive
outcome [10]: inactive
Potency [16]: inactive
Potency [17]: inactive

COc1ccc(/C=C/C(=O)c2ccc(OC)cc2OC)cc1
Potency [1]: inactive
Potency [2]: inactive
outcome [4]: inactive
Potency [19]: 13.3 µM (active)
outcome [5]: inactive
outcome [6]: inactive
Potency [11]: inactive
outcome [7]: inactive
Potency [13]: inactive
outcome [8]: inactive
outcome [14]: inactive
outcome [9]: inactive
Potency [15]: inactive
outcome [10]: inactive
Potency [16]: inactive
Potency [17]: inactive

COc1cc(NCc2ccc3nc(N)nc(N)c3c2C)cc(OC)c1OC
Potency [1]: inactive
Potency [2]: 0.335 µM (active)
outcome [4]: inactive
outcome [5]: inactive
outcome [6]: inactive
Potency [11]: inactive
outcome [12]: inactive
outcome [7]: inactive
Potency [13]: inactive
outcome [8]: inactive
outcome [14]: inactive
outcome [9]: inactive
Potency [15]: inactive
outcome [10]: inactive
Potency [16]: inactive
Potency [17]: inactive

CCOC(=O)c1ccc(NC(=O)CN2CCCCC2)cc1
Potency [1]: inactive
Potency [2]: inactive
Potency [3]: inactive
outcome [4]: inactive
Potency [19]: inactive
outcome [5]: inactive
outcome [6]: inactive
Potency [13]: inactive
outcome [8]: inactive
outcome [14]: inactive
outcome [9]: inactive
Potency [15]: inactive
Potency [16]: inactive
Potency [17]: inactive
Potency [18]: inactive

COC(C)(C)OC
Potency [1]: inactive
Potency [2]: inactive
Potency [3]: inactive
outcome [4]: inactive
outcome [5]: inactive
outcome [6]: inactive
Potency [11]: inactive
outcome [8]: inactive
outcome [14]: inactive
outcome [9]: inactive
Potency [15]: inactive
outcome [10]: inactive
Potency [16]: inactive

CCCc1nc2c(C)cc(-c3nc4ccccc4n3C)cc2n1Cc1ccc(-c2ccccc2C(=O)O)cc1
Potency [1]: inactive
Potency [2]: inactive
Potency [3]: inactive
outcome [4]: inactive
outcome [5]: inactive
outcome [6]: inactive
Potency [11]: inactive
outcome [12]: inactive
outcome [7]: inactive
Potency [13]: inactive
outcome [8]: inactive
outcome [14]: inactive
outcome [9]: inactive
outcome [10]: inactive
Potency [16]: inactive
Potency [17]: inactive

O=C(c1ccccc1)C1CCC1
Potency [1]: inactive
Potency [2]: inactive
outcome [4]: inactive
Potency [19]: inactive
outcome [5]: inactive
outcome [6]: inactive
Potency [11]: inactive
outcome [12]: inactive
outcome [7]: inactive
Potency [13]: inactive
outcome [8]: inactive
outcome [14]: inactive
outcome [9]: inactive
Potency [15]: inactive
outcome [10]: inactive
Potency [16]: inactive
Potency [17]: inactive

CC(C)OC(=O)c1ccccc1C(=O)OC(C)C
Potency [1]: inactive
Potency [2]: inactive
outcome [4]: inactive
Potency [19]: inactive
outcome [6]: inactive
outcome [12]: inactive
outcome [7]: inactive
Potency [13]: inactive
outcome [8]: inactive
outcome [14]: inactive
outcome [9]: inactive
Potency [15]: inactive
outcome [10]: inactive
Potency [16]: inactive
Potency [17]: inactive
Potency [18]: inactive

CC(C(=O)O)c1ccc(C(=O)c2cccs2)cc1 (configuration not stated)
Potency [1]: inactive
Potency [2]: inactive
outcome [4]: inactive
fluorescence, relative to Rose Bengal [5]: 0.487% [at 18.6 µM]
fluorescence, % of fluorescein control [6]: -0.0382% [at 18.6 µM]
fluorescence, % of triamterene [11]: -0.243% [at 18.6 µM]
fluorescence, % of fluorescent control [12]: 0.162% [at 18.6 µM]
fluorescence, % of fluorescein [7]: 0.0235% [at 18.6 µM]
fluorescence, % of fluorescent control [13]: -0.0817% [at 18.6 µM]
activity change [8]: -0.0028% [at 18.6 µM]
fluorescence, % of fluorescent control [14]: -0.0893% [at 18.6 µM]
fluorescence, % of Rose Bengal [9]: -0.362% [at 18.6 µM]
fluorescence, % of fluorescent control [15]: -0.005% [at 18.6 µM]
fluorescence, % of fluorescein control [10]: -0.0792% [at 18.6 µM]
fluorescence, % of fluorescent control [16]: 0.0525% [at 18.6 µM]
Potency [17]: inactive
Potency [18]: inactive

CCCCCCCCCCCCCCCC(=O)OCC
Potency [1]: inactive
Potency [2]: inactive
outcome [4]: inactive
outcome [5]: inactive
outcome [6]: inactive
Potency [11]: inactive
outcome [12]: inactive
outcome [7]: inactive
Potency [13]: inactive
outcome [8]: inactive
outcome [14]: inactive
outcome [9]: inactive
Potency [15]: inactive
outcome [10]: inactive
Potency [16]: inactive
Potency [17]: inactive
Potency [18]: inactive

OCC(CO)n1cnc(-c2ccc(F)cc2)c1-c1ccnc(Oc2ccccc2)n1
Potency [1]: inactive
Potency [2]: inactive
outcome [4]: inactive
outcome [5]: inactive
outcome [6]: inactive
Potency [11]: inactive
outcome [12]: inactive
Potency [13]: inactive
outcome [8]: inactive
outcome [14]: inactive
outcome [9]: inactive
outcome [10]: inactive
Potency [16]: inactive
Potency [17]: inactive

Cc1ccc(N(CC2=NCCN2)c2cccc(O)c2)cc1
Potency [1]: inactive
Potency [2]: inactive
Potency [3]: inactive
outcome [4]: inactive
outcome [5]: inactive
outcome [6]: inactive
Potency [11]: inactive
outcome [12]: inactive
outcome [7]: inactive
Potency [13]: inactive
outcome [8]: inactive
outcome [9]: inactive
Potency [15]: inactive
Potency [16]: inactive
Potency [17]: inactive
Potency [18]: inactive

O=C1CC[C@@H](C(=O)O)N1
Potency [1]: inactive
Potency [2]: inactive
Potency [3]: inactive
outcome [5]: inactive
outcome [6]: inactive
Potency [11]: inactive
outcome [7]: inactive
Potency [13]: inactive
outcome [8]: inactive
outcome [14]: inactive
outcome [9]: inactive
Potency [15]: inactive
outcome [10]: inactive
Potency [16]: inactive
Potency [17]: inactive

CC(C)C1CCC(C(=O)N[C@H](Cc2ccccc2)C(=O)O)CC1 (some centres not stated)
Potency [1]: inactive
Potency [2]: inactive
Potency [3]: inactive
outcome [4]: inactive
outcome [5]: inactive
outcome [6]: inactive
outcome [12]: inactive
outcome [7]: inactive
Potency [13]: inactive
outcome [8]: inactive
outcome [14]: inactive
outcome [9]: inactive
Potency [15]: inactive
outcome [10]: inactive
Potency [16]: inactive
Potency [17]: inactive
